Experimental data published in PubChem BioAssay AID2284167 (EPA ToxCast).
Results filed as inconclusive are left out. The source made the active and inactive calls. Rule for the calls: active = hit-call score of the fitted dose curve at least 0.9, where 1 is the maximum; inconclusive = response in the unintended direction; inactive = score below 0.9.

The compounds below were run against human Neurotensin Receptor NT1 Agonism, NTSR1 (gene 4923) (UniProt P30989) (assay: ERF_FR_GPCR_hNTSR1: Eurofins (ERF) G Protein-Coupled Receptor (GPCR) Radioligand Binding LeadHunter Assay for human Neurotensin Receptor NT1 Agonism).
Sequence of human Neurotensin Receptor NT1 Agonism, NTSR1 (gene 4923) (P30989 whole entry, looked up): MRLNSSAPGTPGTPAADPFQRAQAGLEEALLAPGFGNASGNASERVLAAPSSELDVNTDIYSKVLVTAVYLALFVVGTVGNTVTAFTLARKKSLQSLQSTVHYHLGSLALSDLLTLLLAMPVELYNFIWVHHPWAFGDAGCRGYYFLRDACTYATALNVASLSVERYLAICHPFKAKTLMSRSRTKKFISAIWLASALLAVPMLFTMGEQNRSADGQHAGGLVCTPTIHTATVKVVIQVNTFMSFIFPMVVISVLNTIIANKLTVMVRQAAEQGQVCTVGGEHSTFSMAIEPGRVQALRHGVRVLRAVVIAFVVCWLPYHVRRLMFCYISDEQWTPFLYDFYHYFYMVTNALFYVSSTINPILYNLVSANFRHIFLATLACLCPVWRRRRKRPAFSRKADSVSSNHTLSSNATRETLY
Protocol: ERF_FR_GPCR_hNTSR1 is a biochemical, single-readout assay that uses extracted gene-proteins in a cell-free assay. Measurements were taken 1 hour after chemical dosing in a 96-well plate. See NT1 Human Neurotensin GPCR Binding (Agonist Radioligand) Assay, Cerep.ERF_FR_GPCR_hNTSR1 is an assay component calculated from the ERF_FR_GPCR_hNTSR1 assay. It is designed to measure radioligand binding using a type of binding reporter as detected by scintillation counting with radiometry technology.Data from the assay component ERF_FR_GPCR_hNTSR1 was analyzed at the assay endpoint, ERF_FR_GPCR_hNTSR1, in the positive analysis fitting direction relative to DMSO as the negative control and baseline of activity. Using a type of binding reporter, gain-of-signal activity can be used to understand changes in binding as they relate to gene NTSR1. To generalize the intended target to other relatable targets, this assay endpoint is annotated to the gpcr intended target family, where the subfamily is neurotensin.
Human cells are incubated for 60 minutes at 4 C with [125I]Tyr3-neurotensin ligand (0.05 nM) and neurotensin as control inhibitor. Test Sample Requirements: Minimum for 1) Screen: 60 ul of 10 mM stock -OR- 1 mg (pre-weighed) for 10 uM final testing. 2) Dose Response: 90 ul of 10 mM stock -OR- 1 mg (pre-weighed) for a top concentration at 10 uM.
For `O=C(/C=C/c1ccc(O)cc1)CC(=O)/C=C/c1ccc(O)cc1`, the AC50 was 2990 nM (active).
